# PMK inhibit – inhibitors of Streptococcus pneumoniae phosphomevalonate kinase; purified PMK, PK/LDH-coupled NADH absorbance 340 nm; 65,000 compounds, 0.49% hits; inhibition, % at 10 µM; AID 539;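 active = top-ranked compounds by inhibition in the single 10 µM screen, taking a fixed number of the strongest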;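 also: 0% = full reaction with DMSO carrier and 100% = background rate without enzyme reaction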
# NADH coupling – blocks coupling enzymes of NAD/NADH assays. coupled PK/LDH NADH assays, four targets. IC50, µM (doses to about 10 µM), without a hit: at the highest dose inhibition. 65,000 compounds, 0.02% hits. AID 774;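 active = single-dose screening hits from any of four coupled enzyme assays that gave an IC50 when retested across doses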;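 also: the DPM-DC format reads NADH fluorescence rather than 340 nm absorbance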
# Abs 340nm – compound absorbs light at 340 nm. 65,000 tested, under 10 active. AID 708. fold change at 10 µM. compound absorbance at 340 nm, fold over control;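 active = at 10 µM dose, initial 340 nm absorbance at least 2 fold that of control wells; inactive = change under 2 fold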;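 also: initial absorbance extrapolated from kinetic A340 decline of NADH oxidation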
# Autofluor 339 – intrinsic fluorescence of library compounds, ex339/em460 – biochemical, MLSMR library, data from DPM-DC assay, artefact control, profiling panel; compound autofluorescence, ex339/em460 nm, NADH buffer; active compounds read high; 1 = no-compound wells, NADH background; fluorescence fold increase at 10 µM; 65,000 compounds, 5.5% hits; AID 709;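 active = at 10 µM, mean starting fluorescence two-fold or more over control wells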;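 also: signal is the first read of a kinetic run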
# Spn MK inh – inhibitors of Streptococcus pneumoniae mevalonate kinase. 65,000 compounds, 0.48% hits. inhibition, % at 10 µM. purified MK, PK/LDH-coupled NADH absorbance 340 nm. AID 555;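 active = ranked among the strongest by inhibition in the single 10 µM screen, a fixed top-ranked set picked for dose follow-up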
# DPM-DC inhibit – blocks S. pneumoniae diphosphomevalonate decarboxylase; 65,000 compounds, 0.49% hits; purified DPM-DC, PK/LDH coupled NADH fluorescence; calls only at 10 µM;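 active = the 320 compounds with the highest percent inhibition in the single-dose primary screen, excluding strongly autofluorescent ones, cut at about 32% in these data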;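 also: kinetic rate of NADH fluorescence loss reporting ADP formed by the decarboxylase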
# The depositor's hits bear a star; i = inactive; nt = no result shown; + = active, no number; ! = a repeat was not active. Shown are actives, neighbours in structure and some others; about 6.3% of the full set was active somewhere.
SMILES,PMK inhibit,NADH coupling,Abs 340nm,Autofluor 339,Spn MK inh,DPM-DC inhibit
Cc1ccc(CN2CC34C=CC(O3)C(C(=O)NCc3ccc5c(c3)OCO5)C4C2=O)cc1 (configuration not stated),0,3%,1.1,1.1,9,i
Cc1ccc2c(c1)[nH]c1c(=O)n(CCN3CCCCC3)cnc12,11,6%,1.1,1.7,0,i
COc1ccc(NC(=O)C2CCC(=O)N2S(=O)(=O)c2ccc(C)cc2)c(OC)c1 (configuration not stated),5,4%,1,1.1,6,i
O=C(c1ccco1)N1CCN(C(=O)c2cc3c(s2)-c2ccccc2OC3)CC1,0,6%,1.1,2.4*,10,nt
CN1CCN(c2ccccc2NS(=O)(=O)c2ccc3c(c2)CCN3C(=O)C2CCC2)CC1,2,3%,1,1.1,7,i
CCC(=O)N1CCN(c2cc3c(cc2F)c(=O)c(C(=O)O)cn3CC)CC1,5,3%,1.1,4.8*,0,nt
COc1ccccc1OCc1nc2c3c(-c4ccccc4)c(-c4ccccc4)oc3ncn2n1,1,2%,1.2,3.2*,2,nt
CCSc1nc(N2CCOCC2)c2c(c1C#N)CCCC2,4,7%,0.99,1.1,7,i
C=CCN1C(=O)N(/C=C/C)c2cccc3cccc1c23,14,9%,1.1,1.1,9,i
CCCCOc1ccc(C(=O)OC(C)CN(C)C)cc1 (configuration not stated),8,7%,1,5*,5,nt
CCCNC(=O)c1c(N)n(-c2cccc(OC)c2)c2nc3ccccc3nc12,7,10%,1,3.8*,12,nt
CCOC(=O)COc1ccc(-c2nnc(-c3ccccc3)o2)cc1,8,5%,0.99,1.2,8,i
CCN(CC)S(=O)(=O)c1ccc2c3c(cccc13)C(=O)N2,11,6%,1.1,2.2*,0,nt
O=c1oc2c3c4c(cc2c2c1CCC2)OCCN4CCC3,10,7%,1.1,2.2*,4,nt
CCOC(=O)c1ccc(NC(=O)N2CCN(Cc3cccc(F)c3)CC2)cc1,7,2%,1,1,2,i
Cc1ccc(S(=O)(=O)Nc2cc(C)nn2-c2ccccc2)cc1,5,4%,1,1.1,7,i
COC(=O)c1ccc(CSc2ncnc3c2sc2nc(N4CCOCC4)c4c(c23)CCCC4)o1,0,0%,1.1,2.1*,0,nt
COc1ccc(-c2cc(C(F)(F)F)n3nc(C(=O)NCc4ccco4)cc3n2)cc1,0,0%,1.1,2.2*,0,nt
CN(C)c1oc(-c2ccccc2Cl)nc1S(=O)(=O)c1ccccc1,0,7%,1.1,1.1,8,i
O=C(C1CC1)N1CCc2cc(Br)cc(S(=O)(=O)NCc3ccc4c(c3)OCO4)c21,1,0%,1,1.1,0,i
COC(=O)C1=C(C)NC(=O)C1(NC(=O)CN1CCCC1=O)C(F)(F)F (configuration not stated),9,3%,1,1,6,i
COc1cccc(C(=O)Cn2c(=O)n(CC3CCCO3)c(=O)c3ccccc32)c1 (configuration not stated),1,0%,1,1.1,0,i
CC1(C)CC(=O)C2=C(C1)N(CCN1CCOCC1)C1=C(C(=O)CC(C)(C)C1)C2c1cccc(F)c1,3,3%,1,4.8*,2,nt
CC(C)c1nc(N2CCOCC2)c(C#N)c2c1CCCC2,1,6%,1,2.1*,10,nt
Cn1c(=N)c(S(=O)(=O)c2ccccc2)cc2c(=O)n3ccccc3nc21,13,4%,1,2.8*,3,nt
SMILES,PMK inhibit,NADH coupling,Abs 340nm,Autofluor 339,Spn MK inh,DPM-DC inhibit
CC(C)(C)OC(=O)N1CCCC1C(=O)NCCc1ccccc1 (configuration not stated),3,4%,1,1.2,9,i
O=C(O)c1c[nH]c2ccc(S(=O)(=O)N3CCN(c4ccc(F)cc4)CC3)cc2c1=O,10,2%,1,1.2,0,i
CN(C)C=Nc1ncc2c3ccccc3n(Cc3ccccc3)c2c1C#N,0,3%,1.1,3*,5,nt
CCCn1c(C)nc2c(c1=O)c1nc3ccccc3nc1n2CCc1ccccc1,0,3%,1,3.1*,0,nt
OCCN(Cc1ccccc1)Cc1ccccc1F,7,19%,1.1,1.1,48*,i
COc1ccc(CCNc2oc(COc3ccccc3)nc2C#N)cc1,0,3%,1,1.1,9,i
